Test results as given in PubChem BioAssay (NCI).
Where “and” joins values, the source holds several entries; their conditions need not be identical. Equal entries are not always repeated. About 83,000 compounds went through this panel and 20% of them were active in at least one assay; those are over-represented in the sample as a whole.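 How to read the values: 0–100, growth inhibition (40 = 60% inhibited); 0, no net growth; -100 to 0, cell death (-40 = 40% of starting cells died; -100 = all dead).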 Values without a mark were called inactive. Calls of active or inactive are those of the source. How the source made its calls: active means growth percent below 10; inactive means the rest.

These molecules were tested on MDA-MB-468 breast (assay: NCI-60 one-dose screen, 48 h (100 = growth as untreated, 0 = no growth, -100 = all killed)). Details: 10 µM unless noted.

| Structure (SMILES) | growth |
| --- | --- |
| CN1C(=O)N(C)[C@H]2NC(NN)=N[C@H]21 | 101% |
| COc1cc(-c2cc(-c3ccc(Nc4ncnc5cc(Cl)ccc45)cc3)nc(N3CCN(C)CC3)n2)cc(OC)c1OC | 105% |
| COc1cc(OC)c(S(N)(=O)=O)cc1C(C)=O | 98.4% |
| Cn1cc(-c2csc(-c3c[nH]c4ccccc34)n2)c2ccnc(Cl)c21 | -9.03% (active) |
| COc1ccc2c(c1)C(=O)c1c-2c(OCCN(C)C)nc2cc(OC)c(OC)cc12 | 81.6% |
| CCCCCCCCCCCCCCCCCC1=NCCN1CCOC1=C(Cl)C(=O)c2ccccc2C1=O | -50.1% (active) |
| O=C1C=CC(=O)N1Cc1ccco1 | 65.4% |
| COc1c(C)c2c(c(O)c1C/C=C(\C)CCC(=O)O)C(=O)OC2 | 37.9% |
| COc1ccc2c(c1)O/C(=C\c1ccc([N+](=O)[O-])s1)C2=O | -1.9% (active) |
| Clc1ccc2c(NCCNc3nc(-c4ccccc4)cc(-c4ccccc4)n3)ccnc2c1 | -53.8% (active) |
| CN(C)Cc1c(-c2ccccc2)[nH]c2ccccc12 | 103% |
| C#CCOc1ccc(/C=N/Nc2nc(-c3cc(Cl)ccc3Cl)cs2)cc1 | 25.9% |
| C=CN(C(=O)N1CCN(c2cc3c(cc2F)c(=O)c(C(=O)O)cn3C2CC2)CC1)c1nc(-c2ccc(OC)cc2)cs1 | 13.4% |
| CC(=O)c1nc2ccccc2n1CCN1CCN(C)CC1 | -20.2% (active) |
| Nc1cc2nc3ccccc3sc-2cc1=O | 72.9% |
| CC(=O)OC[C@]12CC[C@@H]([C@@H](C)c3nnc(-c4ccncc4)o3)[C@@H]1[C@H]1CC[C@@H]3[C@@]4(C)CC[C@H](OC(C)=O)C(C)(C)[C@@H]4CC[C@@]3(C)[C@]1(C)CC2 | 59% |
| O=c1c2c([nH]c3ccccc13)CCCC2 | 88.2% and 14.6% |
| C=C1C(=O)O[C@H]2[C@H]1CC/C(COC(=O)/C=C\C(=O)NCc1ccc(Cn3c(=O)sn(CCCI)c3=O)cc1)=C\CC[C@@]1(C)O[C@@H]21 | -82.1% (active) |
| CN(C)C(=S)N(C)C | 114% |
| OC(c1cc(C23CC4CC(CC(C4)C2)C3)nc2c(Cl)cc(Cl)cc12)C1CCCCN1 (stereo not given) | -89.7% (active) |

| Structure (SMILES) | growth |
| --- | --- |
| O=C(/C=C/c1ccc(Cl)cc1)c1ccc(Nc2nc(NCCO)nc(N3CCOCC3)n2)cc1 | 69.4% |
| O=C(/C=C/c1ccccc1)CC(c1ccccc1)N1CCOCC1 (stereo not given) | 92.4% |
| CCOC(=O)C1=C(C)Nc2nc3ccccc3n2C1c1cccc(Br)c1 (stereo not given) | 54.2% |
| CCCCCCCCN(CCCCCCCC)CC(O)c1cc(Cl)ccc1OC (stereo not given) | 32.6% |
| c1ccc(N2CCN(c3nncc4ccccc34)CC2)nc1 | 93.3% |
| Clc1ccc(-c2nc3ccc(/C(=N\N=C\c4ccccc4)c4ccccc4)cc3[nH]2)cc1 | 79.1% |
| CC1=C(CC(=O)c2cccc([N+](=O)[O-])c2)C(=O)c2ccccc2C1=O | -52.5% (active) |
| O=C(CN1CCN(c2cc3c(cc2F)c(=O)c(C(=O)O)cn3C2CC2)CC1)Nc1nc(-c2ccc(Cl)cc2)cs1 | 21.7% |
| ClC1(Cl)C2CCCCCCC21 (stereo not given) | 118% |
| NC(=O)c1ccccc1NC(=O)c1ccccc1Cl | 125% |
| Nc1c(C(=O)Nc2ccccc2)sc2nc3c(cc12)CN(C(=O)OCc1ccccc1)CC3 | 63.8% |
| O=[N+]([O-])CC(c1ccccc1)c1c[nH]c2ccccc12 (stereo not given) | 22.7% |
| O=C1c2ccc3c4c5ccc(c24)C(=O)N1CCCOCCCCOCCCNCc1ccc(cc1)CNCCCOCCCCOCCCN(C3=O)C5=O | -81.4% (active) |
| CCOC(=O)C1CCNC(=O)C1=O (stereo not given) | 99.5% |
| COc1ccc(/C=C/C(=O)c2ccc(NC(=O)CSc3nnc(-c4ccc5nc(-c6ccc(Cl)cc6)[nH]c5c4)o3)cc2)cc1 | 110% |
| O=C(/C(=C/c1ccc([N+](=O)[O-])cc1)SCc1ccc(Cl)cc1)c1ccc(F)cc1 | 77.2% |
| COCCOc1ccc(-c2csc(NC(=O)CN3CCN(CCO)CC3)n2)cc1NS(=O)(=O)c1cccc2c(N(C)C)cccc12 | 60.7% |
| Clc1ccc(SSc2ccc(Cl)cc2)cc1 | 95.7% and 95.5% |
| COc1cc(OC)c(/C=C/S(=O)(=O)Cc2ccc(OC)c(NCC(=O)O)c2)c(OC)c1 | -4.64% (active) |
| CC(=O)Nc1ccc2cc3ccc(NC(C)=O)cc3nc2c1 | 56.5% |
